Shown are actives, neighbours in structure and some others; about 18% of the full set was active somewhere.
TDP1 block: TDP1 (human) enzyme inhibition; Potency, µM (series often up to 130 µM), usual class: inhibitors; AID 485290; Q9NUW8; 350,000 tested, 0.28% active; recombinant TDP1, AlphaScreen DNA substrate cleavage; also: nearly all actives have a fitted effect of over 40% in size
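AlphaScreen read-out: signal falls as enzyme removes the 3' tyrosine-FITC from a 5'-biotinylated DNA oligo (15 nM, 5 min, RT). Enzyme was E. coli-made recombinant Tdp1 at 1 nM, exposed to compound for 15 min beforehand; beads 10 ug/ml, 10 min.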
TDP1 cell CPT: DT40-hTDP1 cell growth loss with CPT | chicken DT40 Tdp1-/-;hTDP1 cells + 20 nM CPT, ATP luminescence, 48 h | Potency, µM (highest dose often 46.2 µM), usual class: inhibitors | 420,000 tested, 12% active | AID 686979; also: nearly all actives have a fitted effect of over 55% in size
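Cell growth measured by CellTiter-Glo luminescence after a minimum 48 h, 37 C compound exposure with 20 nM CPT in Tdp1-knockout DT40 cells stably expressing hTDP1, seeded 400/well; qHTS titration format.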
VDR inh: inhibitors of human vitamin D receptor. P11473. AID 504847. VDR-SRC2-3 peptide fluorescence polarization, 2 h. 400,000 tested, 0.93% active. Potency, µM, actives largely listed as inhibitors
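Inhibition of the VDR/SRC2-3 peptide interaction is quantified by fluorescence polarization. Compounds (23 nl, pintool) incubate with the reagents for 2 hours at ambient room temperature.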
PLK1 PBD inh: blocks phosphopeptide binding to human PLK1 polo-box domain; P53350; Plk1 PBD binding of FITC phosphopeptide, fluorescence polarization; Potency, µM, hits mostly inhibitors; 360,000 tested, 2.8% active; AID 720504; also: series mostly up to about 57 µM; nearly all actives have a fitted effect of over 65% in size
Target sequence (P53350 whole entry, looked up, the tested form may be a part): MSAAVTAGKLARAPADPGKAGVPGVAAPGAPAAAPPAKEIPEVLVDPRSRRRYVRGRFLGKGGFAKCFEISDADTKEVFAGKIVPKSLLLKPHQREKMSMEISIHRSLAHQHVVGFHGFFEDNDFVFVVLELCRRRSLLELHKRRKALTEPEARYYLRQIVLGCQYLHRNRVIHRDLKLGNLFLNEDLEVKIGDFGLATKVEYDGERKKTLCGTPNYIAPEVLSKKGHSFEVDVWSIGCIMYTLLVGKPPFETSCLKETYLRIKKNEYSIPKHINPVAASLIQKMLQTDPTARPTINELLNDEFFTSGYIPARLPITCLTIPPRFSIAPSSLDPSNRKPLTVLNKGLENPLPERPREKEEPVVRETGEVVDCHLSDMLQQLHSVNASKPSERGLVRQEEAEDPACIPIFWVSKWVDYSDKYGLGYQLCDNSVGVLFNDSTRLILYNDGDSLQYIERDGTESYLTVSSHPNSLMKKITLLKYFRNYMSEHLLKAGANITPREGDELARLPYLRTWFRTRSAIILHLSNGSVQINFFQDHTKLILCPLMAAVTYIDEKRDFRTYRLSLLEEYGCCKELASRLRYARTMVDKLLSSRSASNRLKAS
DT40 TDP1 no CPT: qHTS for Inhibitors of human tyrosyl-DNA phosphodiesterase 1 (TDP1): qHTS in cells in absence of CPT. 420,000 tested, 15% active. DT40 Tdp1-/- hTDP1 cells, no CPT, ATP luminescence, 48 h. Potency, µM (top dose mostly 46.2 µM), most hits filed as inhibitors; also: nearly all actives have a fitted effect of over 55% in size
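Readout: luminescence from CellTiter-Glo after 30 min in the dark at RT. Cells: DT40 Tdp1-/- with stable hTDP1, 400/well. Exposure: compounds alone, ≥48 hr, 37 °C.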
GCN5L2 inh: blocks human GCN5L2 histone acetyltransferase; AID 504327; GCN5L2 HAT assay, ThioGlo1 CoA-SH fluorescence; Q92830; 390,000 tested, 0.21% active; Potency, µM (highest dose often 58.9 µM), usual class: inhibitors
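Compounds, pin-transferred from DMSO stocks, meet 20nM GCN5L2 for 15 min before the reaction begins with H3(1-25) peptide (75uM) and acetyl-CoA (70uM). Thiol-reactive ThioGlo1 reports CoA release over 20 min at room temperature.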
Numbers stand for hits; - = inactive; ? = inconclusive; . = no result given; [ ] = remark or other dose. Calls follow the shape of the dose curve; as a rule, active = well fitted curve in the direction sought with a large enough effect; inconclusive = small, poorly fitted or top-dose-only effect, or another doubt; inactive = no such curve, though single readings can be large; an effect the other way counts as inactive or inconclusive.

SMILES | TDP1 block | TDP1 cell CPT | VDR inh | PLK1 PBD inh | DT40 TDP1 no CPT | GCN5L2 inh
Cc1ccc(C(C)C)c(OCCNCCc2ccccc2)c1 | . | ? | - | - | 23µM | -
CC(NC(=O)CSc1nc(-c2cccc(Cl)c2)nc2cc(=O)[nH]n12)c1nc2ccccc2n1C (configuration not stated) | - | - | - | . | - | -
O=C(NC1CCCCC1)c1cc(C2CC2)nn1-c1ccccc1 | - | 16µM | - | - | 16µM | -
CCOc1ccc(Nc2ccnc3cc(Cl)ccc23)cc1 | . | ? | - | - | ? | -
CCSc1nnc(NC(=O)c2cnccn2)s1 | - | - | - | - | - | -
CCN(C(=O)COC(=O)CNC(=O)c1ccccc1C)C1=CCCCC1 | - | - | - | - | - | -
C#CCN(C[C@H]1[C@H](OC(=O)NCc2ccccc2F)[C@H](OC(=O)NCc2ccccc2F)C[C@H]2C(=O)N(c3ccccc3)C(=O)[C@@H]12)S(=O)(=O)c1ccc(C)cc1 | . | - | . | - | ? | .
O=C(NC1CCCCC1)c1ccc(-c2ccccc2)cc1 | . | - | - | - | - | .
CC(=O)O[C@H]1[C@H](O)[C@H](Oc2c(O)c(C)c3c4c2[C@@H](C)CC[C@@H]4[C@@H](C)C[C@H]3C=C(C)C)O[C@@H](C)[C@H]1O | - | ? | - | - | 18.4µM | -
CC1CCN(S(=O)(=O)c2cn(CC(=O)Nc3ccc(F)c(Cl)c3)c(=O)c3ccccc23)CC1 | - | 23µM | - | . | 23µM | -
CCO[C@H]1OC(C(=O)NCc2nc3ccccc3[nH]2)=C[C@@H](c2csc3ccccc23)[C@@H]1CCCO | - | ? | - | - | 16µM | -
O=C(Cn1cc[n+](CC(=O)c2ccccc2)c1)c1ccccc1 | - | 8.2µM | - | - | 4.11µM | -
O=C(Cn1cc[n+](CC(=O)c2ccc(Cl)cc2Cl)c1)c1ccc(Cl)cc1Cl | - | ? | - | - | 25.9µM | -
O=C(COC(=O)/C=C/c1ccc([N+](=O)[O-])cc1)NNC(=O)c1ccccc1 | - | - | - | - | - | -
CC(O)(c1cccc(F)c1)c1nc(-c2cccc(F)c2)cs1 (configuration not stated) | . | ? | . | - | ? | .
CCc1ccc(-n2nc(C)c3c(C)cc(=O)n(CC(=O)NCc4ccc(C)cc4)c32)cc1 | - | - | - | . | ? | -
Cc1ccc(NC(=O)c2cc(S(=O)(=O)N3CCc4ccccc43)cn2C)cc1C | . | ? | - | - | ? | -
Cc1ccc(CN(C(=O)COc2ccccc2[N+](=O)[O-])c2ccccn2)cc1 | - | ? | - | . | ? | -
CC1CCCCC1NS(=O)(=O)c1ccc(S(=O)(=O)NCc2ccncc2)cc1 (configuration not stated) | - | 6.5µM | - | - | 7.3µM | -
CC(CCc1ccccc1)NC(=O)Cn1ncc2c3ccccc3n(Cc3cccc(Cl)c3)c2c1=O (configuration not stated) | - | ? | - | . | ? | -
O=C(CCn1cnc2onc(-c3ccc(F)cc3)c2c1=O)N1CCN(c2ccc(F)cc2)CC1 | - | 23µM | - | . | 18µM | -
COc1ccccc1-c1nc(SCC(=O)c2ccccc2)n[nH]1 | - | ? | - | . | 16µM | -
O=C(C1CCN(C2CCN(Cc3ccsc3)CC2)CC1)N1CCOCC1 | - | - | - | - | - | -
O=C(Nc1nnc(-c2ccc(Cl)cc2)o1)c1cccc(N2C(=O)CCC2=O)c1 | - | - | - | - | - | -
CN(c1cccc(NC(=O)c2ccc(C(C)(C)C)cc2)c1)S(C)(=O)=O | - | 23µM | - | - | 21µM | -
COc1ccc(Cl)cc1NC(=O)CN(C)C(=O)c1ccc(OCc2ccccc2)c(OC)c1 | . | ? | - | - | 23.1µM | -
Cc1cc(Br)ccc1NC(=O)c1cn(C2CCCC2)c(=O)c2c1c1ccccc1n2C | - | - | - | . | ? | -
C=C(CCC(=O)c1ccccc1)C(=O)c1ccccc1 | - | 6.5µM | 45µM | - | 2.1µM | -
CC1CCN(c2nc3c(S(=O)(=O)c4cccc(Cl)c4)nnn3c3ccsc23)CC1 | - | ? | - | . | 23µM | -
Cc1ccc(S(=O)(=O)NCCc2ccncc2)cc1[N+](=O)[O-] | . | - | - | - | - | -

Screening data (PubChem BioAssay)
